# High-throughput results deposited in PubChem by National Center for Advancing Translational Sciences (NCATS).
# TRPV1 potentiator: potentiators of human vanilloid receptor 1 (TRPV1). 320,000 compounds, 0.02% hits. potentiation, % at 8.33 µM. Q8NER1. TRPV1-expressing cells, Fluo-8 calcium influx, capsaicin EC20 potentiation; in the data active = potentiation above about 80%; inconclusive = between about 30% and that limit
#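 TRPV1-expressing cells were cultured overnight at 35.5C and loaded with Fluo-8 calcium dye for 40 to 90 min at room temperature. After a 10 s baseline, compound was added and calcium influx was read kinetically for 3 min (ex 480/em 520 nm).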
# TRPML1 agonist: human mucolipin-1 channel agonism; Q9GZU1; TRPML1-expressing cells, Ca2+ dye fluorescence, FDSS; activation, % (concentration not given with the values); 410,000 compounds, 0.12% hits; AID 624414; in the data active = activation above about 50%; inconclusive = mostly about 30% to 49%
# Target sequence (Q9GZU1 whole entry, looked up): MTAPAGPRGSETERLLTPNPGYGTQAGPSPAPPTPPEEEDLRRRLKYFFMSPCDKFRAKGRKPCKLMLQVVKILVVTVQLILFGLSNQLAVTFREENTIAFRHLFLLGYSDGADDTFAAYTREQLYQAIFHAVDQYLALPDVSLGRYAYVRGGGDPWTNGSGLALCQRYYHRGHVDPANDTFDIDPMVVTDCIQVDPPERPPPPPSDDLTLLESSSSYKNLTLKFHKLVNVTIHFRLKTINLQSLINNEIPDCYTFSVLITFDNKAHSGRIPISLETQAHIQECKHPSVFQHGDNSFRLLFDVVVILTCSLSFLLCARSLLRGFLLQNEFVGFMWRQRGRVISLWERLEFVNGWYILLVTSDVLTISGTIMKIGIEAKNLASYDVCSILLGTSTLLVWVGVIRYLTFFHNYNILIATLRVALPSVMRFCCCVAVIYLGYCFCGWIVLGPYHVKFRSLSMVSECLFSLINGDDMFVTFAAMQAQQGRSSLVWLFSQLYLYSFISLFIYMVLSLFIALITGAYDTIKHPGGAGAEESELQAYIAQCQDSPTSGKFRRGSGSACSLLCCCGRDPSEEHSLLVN
#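 Calcium fluorescence on an FDSS kinetic reader gave the read-out. Tet-induced TRPML1-DL cells were plated overnight, dye-loaded (Ca8 with quencher, 45-90 min, room temperature, dark), then read 110 s after compound addition, and again 110 s after 4uM final 54-4 (EC80).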
# KCNH2 WT inh: KCNH2 (human, wildtype) channel inhibition | Q12809 | U2OS, BacMam KCNH2, thallium flux FluxOr; stronger effect = lower value | activity change, % at 1.84 µM | 340,000 compounds, 0.37% hits | AID 720551;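 active = maximum activity change below -70%; inconclusive = maximum activity change between -70% and -50%; inactive = maximum activity change above -50%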
#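 U2OS cells were transduced with wild-type KCNH2 virus (2.03 x 10^8 / mL) for 4 h at room temperature, then cultured overnight at 37 C. Thallium flux was read with FluxOr dye. Rate constants were normalized to DMSO controls.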
# TRPML1 inh: human mucolipin-1 channel inhibition; Q9GZU1; TRPML1-inducible cells, Ca2+ dye fluorescence, FDSS; stronger effect = lower value; inhibition of EC80 agonist-evoked calcium signal; activity change, negative = inhibition, % (concentration not given with the values); 390,000 compounds, 0.02% hits; AID 624415; in the data active = activity change below about -50%; inconclusive = between about -30% and that limit;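 note: stimulus is agonist 54-4 at its EC80 concentration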
#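 TRPML1-DL cells, Tet-induced overnight (~16 h, 37 °C) at 1,500 cells/well, were loaded with Ca8 no-wash dye plus quencher for 45-90 min at room temperature. Compounds were pinned during FDSS kinetic reading; agonist 54-4 at EC80 (4 uM final) then added.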
# KCNH2 3.1 inh: inhibitors of human KCNH2 3.1 potassium channel isoform; U2OS KCNH2 3.1, thallium flux FluxOr; stronger effect = lower value; AID 720553; 340,000 compounds, 0.95% hits; activity change, % (tested at about 1.8 µM);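 active = maximum activity change below -70%; inconclusive = maximum activity change from -70% to -50%; inactive = maximum activity change above -50%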;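 note: thallium influx rate constant from kinetic fluorescence after stimulation buffer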
#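 We transduce U2OS cells with the mutant 3.1 virus, culture them overnight, load FluxOr with Red40 quencher for 45 min, then add stimulation buffer and read kinetically for 2 min to derive a normalized rate constant.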
# TRPV1 ag: human TRPV1 agonism; 320,000 compounds, 0.19% hits; TRPV1-expressing cells, Fluo-8 calcium influx, agonist mode; activation, % at 8.33 µM; AID 540275; in the data active = activation above about 80%; inconclusive = between about 30% and that limit
#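 Fluo-8 calcium influx in TRPV1-expressing cells, kinetic read (ex 480/em 520 nm). Compound added and read 3 min for agonist activity, followed by capsaicin at EC20 final and 2 min further read for enhancement.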
# Hits are given with their value; 0 = inactive; ? = inconclusive; - = not tested or not shown; ! = not active in a repeat. Rows were chosen to be rich in hits. Some 1.3% of all compounds tested hit in one or more screens of this group.
SMILES,TRPV1 potentiator,TRPML1 agonist,KCNH2 WT inh,TRPML1 inh,KCNH2 3.1 inh,TRPV1 ag
CCc1ccc(CNC(=O)c2ccc(-n3c(C)cc4c3CCC(C)C4)cc2)cc1 (configuration not stated),-,0,-,0,-,-
CCOC(=O)c1c(C)c(-c2ccccc2)n(CC(=O)NC2CCCCCC2)c1C,-,0,-,0,-,-
Cc1cccc(N2C(=O)c3cccc4c(N)ccc(c34)C2=O)c1,0,104,0,0,0,148
N#CC(CCc1ccc([N+](=O)[O-])cc1)(CCc1ccc([N+](=O)[O-])cc1)C(N)=O,-,0,-93,0,-129,-
C(=C\c1ccccc1)/CSc1nnc(-c2ccccc2)n1Cc1ccco1,0,0,0,0,0,0
Nc1ccc2c3c(cccc13)C(=O)N(c1ccccc1)C2=O,0,94,0,0,0,0
CCOC(=O)c1cc(-c2ccc(OC)cc2)n(CCC(=O)NC2CCCCC2)c1C,-,0,-,0,-,-
COc1ccc(NC(=O)NCCCN2CCCC2=O)cc1,0,0,0,0,0,0
COc1ccc(NC(=O)c2c(NCc3ccc(C)o3)sc3c2CCC(C)C3)cc1 (configuration not stated),-,0,-,0,-,-
COc1cc(/C=C(\C#N)c2nc3ccccc3n2C)cc(OC)c1O,?,59.5,0,0,0,0
C#CCN(Cc1ccc(OC)cc1)S(=O)(=O)C=C,-,0,-,-,-,-
O=[N+]([O-])c1ccc(/C=N/Nc2nc(-c3ccccc3)c3cc(Br)ccc3n2)o1,0,0,0,0,-101,0
COc1cc(/C=N/NC(=O)CN2CCCCC2)ccc1OCc1ccc(Br)cc1,0,0,0,0,-90.5,0
O=C(C[n+]1cccc2cc(Cl)ccc21)c1cccc([N+](=O)[O-])c1,-,0,-,-,-,-
N#Cc1c2n(c3c(=O)n(CC(=O)c4ccc([N+](=O)[O-])cc4)cnc13)CCCCC2,0,0,-101.1,0,0,0
Cc1ccc([N+](=O)[O-])c(C(=O)N/N=C/c2cccs2)c1,0,0,0,0,0,83.0
Cc1cccc(OCCSc2nc3ccc(NC(=O)c4cccs4)cc3s2)c1,-,0,-,0,-,-
Cc1cccc(OCCCc2c(C)n[nH]c2C)c1,0,0,0,0,-75.0,0
CS(=O)(=O)c1ccc(Cl)c(NC(=O)CN2CCN(S(=O)(=O)/C=C/c3ccccc3)CC2)c1,-,0,0,0,-84.4,-
O=C(c1cc(COc2ccc(F)cc2Cl)on1)N1CCC(c2ccncc2)CC1,0,0,0,0,0,86
Cc1c(C=O)c2ccccc2n1CC(=O)NCc1ccc2c(c1)OCO2,0,0,0,0,-389.7,0
O=C(C[n+]1cccc2cc(Cl)ccc21)c1ccc2c(c1)CCCC2,-,0,-,-,-,-
CCNC(=O)/C(=C/c1cccc([N+](=O)[O-])c1)NC(=O)c1ccc(C)cc1,0,0,-,0,0,0
O=C(COC(=O)C12CC3CC(CC(Cl)(C3)C1)C2)Nc1ccc2[nH]c(=O)[nH]c2c1,0,0,0,0,0,?
COCC(=O)N1c2nc(-c3ccco3)nn2C2(CCCCC2)[C@@H]2CCCC[C@@H]21,-,0,-,0,-,-
SMILES,TRPV1 potentiator,TRPML1 agonist,KCNH2 WT inh,TRPML1 inh,KCNH2 3.1 inh,TRPV1 ag
CCCCCCn1cc(C(=O)OCC)c(=O)c2cc(F)c(F)cc21,0,0,0,0,0,0
COC(=O)CSc1nc(-c2ccc(C)cc2)c2c(c1C#N)CCCC2,0,0,0,0,-73,0
CC(C)(C)n1nnnc1C(c1ccccc1)N1CCN(c2ncc(C(F)(F)F)cc2Cl)CC1 (configuration not stated),-,57.4,-,-,-,-
COc1cc(NC(=O)CN2CCN(CC(=O)Nc3ccc(F)cc3)CC2)cc(OC)c1,-,0,-,0,-,-
N#CCC(=O)Nc1ccc(C(=O)OCC(=O)Nc2ccccc2Sc2ccccc2)cc1,0,0,0,0,0,0
CC1(C)Cc2c(sc(NC(=O)C(=O)NCC3CCCO3)c2C(N)=O)CO1 (configuration not stated),0,0,-95,0,0,0
CCCCCCCNC(=O)C1(CC2CC(c3ccc(Cl)cc3)=NO2)CCN(C(=O)CCCCCBr)CC1 (configuration not stated),0,0,-89,0,-83,0
CCCCCC(=O)Nc1ccc(N2CCN(CC)CC2)c(Cl)c1,0,0,0,0,-102,0
Cc1cc(O)cc2c1O[C@](C)(CCC(=O)O)CC2,-,0,-,-,-,-
CC(C)c1ccc(CNc2ccc(N3CCOCC3)cc2)cc1,?,0,-131,0,-175,0
Cc1ccc(-n2nnnc2SC(C)C(N)=O)c(C)c1 (configuration not stated),0,0,0,0,-75.5,0
CCOc1ccc2ncc3c(-c4ccccc4)nn(CC(=O)Nc4cccc(F)c4)c3c2c1,-,0,-,0,-,-
O=[N+]([O-])c1ccc(N2CCN(C(=S)c3cccc([N+](=O)[O-])c3)CC2)cc1,0,0,0,0,-102,0
CC(C)(C)n1ncc2c(=O)n(Cc3cccc(-c4cccs4)c3)cnc21,-,0,-,0,-,-
O=C(COc1ccccc1C(=O)Nc1ccccc1)Nc1cccc([N+](=O)[O-])c1,-,0,-,-,-,-
CCn1c(=O)n(CC)c2cc(N3CCCCC3)c(NC(=O)Nc3ccccc3Cl)cc21,-,0,-,0,-,-
O=[N+]([O-])c1ccc(CN2CCN(c3ccc([N+](=O)[O-])cc3)CC2)cc1,0,0,-73,0,0,0
Cc1ccc(NC(=O)CN2C(=O)COc3ccc(S(=O)(=O)N4CCCCCC4)cc32)cc1Cl,-,0,-,0,-,-
N#CC1=C(N)OC2=C(CC/C2=C\c2ccccc2)C1c1ccccc1 (configuration not stated),0,55,-73,0,0,0
COc1ccc(NC(=O)CN(C)C(=O)c2cccc(NS(=O)(=O)c3ccc(Br)cc3)c2)cc1,0,0,0,0,-126.6,0
O=C1NC2(CCCCCC2)C(=O)N1Cc1ccc(F)cc1Cl,0,0,0,0,-127,0
CCn1c(N2CCN(Cc3ccc([N+](=O)[O-])cc3)CC2)nc2ccccc21,0,0,-87,0,-94,0
O=C(CSc1nnc(-c2cccs2)n1-c1ccccc1)Nc1ccccc1,0,0,-114.9,0,-88.9,0
CCOC(=O)NC(=O)CSc1nnc(C)s1,0,0,0,0,-79,0
